RecA intein inh = blocks M. tuberculosis RecA intein splicing. P9WHJ3. cell-free RecA intein splicing, fluorescence. inhibition, % (no concentration beside the values). actives 0.75% (n = 290,000). AID 2221; in the data active = inhibition above about 30%; inconclusive = no clear call, values can overlap the other calls;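 also: 0% = vehicle wells and 100% = reference inhibitor control wells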
Target sequence (P9WHJ3 whole entry, looked up): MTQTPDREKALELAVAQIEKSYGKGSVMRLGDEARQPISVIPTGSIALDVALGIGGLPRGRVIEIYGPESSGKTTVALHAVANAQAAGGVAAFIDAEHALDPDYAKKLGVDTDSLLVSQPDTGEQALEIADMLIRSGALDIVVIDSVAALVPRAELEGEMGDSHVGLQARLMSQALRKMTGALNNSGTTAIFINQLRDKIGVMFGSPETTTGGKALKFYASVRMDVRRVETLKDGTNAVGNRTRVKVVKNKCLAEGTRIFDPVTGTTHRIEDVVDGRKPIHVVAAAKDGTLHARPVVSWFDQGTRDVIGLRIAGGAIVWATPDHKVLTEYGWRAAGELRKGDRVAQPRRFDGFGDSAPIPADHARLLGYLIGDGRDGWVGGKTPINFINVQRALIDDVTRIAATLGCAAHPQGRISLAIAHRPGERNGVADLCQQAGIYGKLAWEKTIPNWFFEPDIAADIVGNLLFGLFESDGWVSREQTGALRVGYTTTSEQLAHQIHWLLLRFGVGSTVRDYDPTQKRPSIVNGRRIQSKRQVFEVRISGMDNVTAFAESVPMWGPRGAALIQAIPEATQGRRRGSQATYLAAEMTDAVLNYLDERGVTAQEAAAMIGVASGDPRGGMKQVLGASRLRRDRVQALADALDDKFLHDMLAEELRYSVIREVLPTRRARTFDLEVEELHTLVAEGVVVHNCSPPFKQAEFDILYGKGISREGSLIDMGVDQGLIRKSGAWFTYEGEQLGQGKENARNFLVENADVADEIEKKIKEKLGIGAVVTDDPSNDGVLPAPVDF
UGM FP inh = blocks M. tuberculosis UGM enzyme | inhibition, % at 10 µM | P9WIQ1 | actives 0.06% (n = 320,000) | purified UGM, fluorescence polarization probe displacement; in the data active = inhibition above about 10%, passing the limit was not always enough; inconclusive = no clear call, values can overlap the other calls
GDH-TPI inh = counter-screen for M. tuberculosis FBA inhibitors: GDH-TPI coupled enzymes; GDH-TPI coupled enzyme counterscreen, NADH absorbance; inhibition, % at 4.8 µM; actives 1.2% (n = 360,000); in the data active = inhibition above about 30%;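 also: 0% = DMSO wells and 100% = wells lacking the enzyme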
Mtb FBA inh = inhibits M. tuberculosis FBA enzyme; P9WQA3; inhibition, % at 1 µM; purified M. tuberculosis FBA, fluorescence read-out; actives 2.3% (n = 360,000); in the data active = inhibition above about 27%;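 also: 0% = vehicle and 100% = reference inhibitor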
Mtb betalactam = beta-lactam sensitization of Mtb H37Rv. M. tuberculosis H37Rv growth with meropenem, percent inhibition. actives 0.27% (n = 330,000). AID 434955. inhibition, % at 25 µM; call rule not given here;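 also: growth measured after seven days incubation then overnight dye step; 0% = bacteria only wells and 100% = bacteria with antibiotic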
Rv3671c inh = inhibitors of M. tuberculosis serine protease Rv3671c | P9WHR9 | actives 0.048% (n = 320,000) | inhibition, % at 5.96 µM; in the data active = inhibition above about 38%;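 also: extracellular domain of Rv3671c used as enzyme; 0% = enzyme with DMSO and 100% = no enzyme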
The depositor's hits bear a star. Compounds with a hit are over-represented: about 4% of the library has one in this group of screens.

COc1ccccc1C(c1nnnn1CCc1ccccc1)N1CCN(c2ccccc2)CC1 (centres undefined) was read as RecA intein inh 9.8, UGM FP inh 0.4, GDH-TPI inh -4.9, Mtb FBA inh 2.1, Mtb betalactam -6.8 and Rv3671c inh -9.3.
`CC(C)CC(=O)Nc1ccc2oc(-c3cccnc3)nc2c1` gave RecA intein inh -4.8, UGM FP inh -3.3, GDH-TPI inh -1.9, Mtb FBA inh 129.2*, Mtb betalactam 16.4 and Rv3671c inh 0.7.
For Cc1ccc(C2=NS(=O)(=O)N(C)C(C(=O)Nc3cc(C)n(CC(=O)N4CCCCC4)n3)=C2)cc1 the results were RecA intein inh -3.4, UGM FP inh -1.9, GDH-TPI inh 26.1, Mtb FBA inh -0.8, Mtb betalactam -1.5 and Rv3671c inh -8.2.
CCOc1cc(C(c2c(C)[nH][nH]c2=O)c2c(C)[nH][nH]c2=O)ccc1OS(=O)(=O)c1ccccc1 was read as RecA intein inh 97.1*, UGM FP inh 2.6, GDH-TPI inh -2.5, Mtb FBA inh 0.5, Mtb betalactam 2.0 and Rv3671c inh 2.7.
CC(=O)Oc1cc2oc(=O)cc(C)c2cc1OC(C)=O was read as RecA intein inh -170.9, UGM FP inh -0.6, GDH-TPI inh 27.2, Mtb FBA inh 173.4*, Mtb betalactam -2.0 and Rv3671c inh -1.5.
Screening O=C(CC1S/C(=N/N=C/c2c[nH]c3ccccc23)NC1=O)Nc1ccccc1 (centres undefined) returned RecA intein inh -1.6, UGM FP inh -3.6, GDH-TPI inh 47.4*, Mtb FBA inh -3.6, Mtb betalactam -1.3 and Rv3671c inh -4.0.
CCN(CC)Cc1c(O)c(Cl)cc2c(C)c(C)c(=O)oc12 was read as RecA intein inh -182.3, UGM FP inh -2.7, GDH-TPI inh 24.9, Mtb betalactam 8.8 and Rv3671c inh -5.2.
For O=C(N/N=C/c1cccn1-c1ccc([N+](=O)[O-])cc1)c1cccnc1 the results were RecA intein inh -5.6, UGM FP inh -1.8, GDH-TPI inh 53.1*, Mtb FBA inh -7.7, Mtb betalactam 1.3 and Rv3671c inh 2.2.
For CCOC(=O)C1CCCN(C(=O)c2cc3ccccc3cc2OC)C1 (centres undefined) the results were GDH-TPI inh 14.1 and Mtb FBA inh 4.7.
Screening COc1cc2c(cc1OC)C(C)=NCC2 returned RecA intein inh -0.8, UGM FP inh -2.0, GDH-TPI inh 0.0, Mtb FBA inh active, Mtb betalactam -3.3 and Rv3671c inh -6.4.
O=C(N1CCOCC1)N1CCN(c2ccccc2F)CC1 was read as RecA intein inh 1.8, UGM FP inh 0.5, GDH-TPI inh 0.5, Mtb FBA inh 3.3, Mtb betalactam -3.1 and Rv3671c inh 9.0.
CC1CCCCN1C(=O)CCc1nnc(Cc2c[nH]c3ccccc23)o1 (centres undefined) was read as RecA intein inh 1.6, UGM FP inh 1.3, GDH-TPI inh -4.6, Mtb FBA inh 0.7, Mtb betalactam 0.1 and Rv3671c inh 1.9.
COC(=O)C1(C)Cc2cc(OC(C)=O)c(OC(C)=O)cc2N1 (centres undefined) was read as RecA intein inh 60.7*, UGM FP inh -1.1, Mtb betalactam 0.6 and Rv3671c inh 1.8.
Cc1ccc(/C=N/Nc2ncnc3nc[nH]c23)cc1 was read as RecA intein inh -3.9, UGM FP inh -4.4, GDH-TPI inh 64.2*, Mtb FBA inh -4.6, Mtb betalactam 3.0 and Rv3671c inh 4.8.
O=C(Nc1ccc2ncccc2c1)c1cccc(Br)c1 was read as RecA intein inh -2.5, UGM FP inh -0.2, GDH-TPI inh -2.2, Mtb FBA inh -0.1, Mtb betalactam 0.2 and Rv3671c inh -5.5.
CC(=O)Nc1ccc(NC(=S)NC(=O)/C=C/c2ccco2)cc1 was read as RecA intein inh 0.3, UGM FP inh -0.1, GDH-TPI inh 6.4, Mtb FBA inh 1.9, Mtb betalactam 9.8 and Rv3671c inh -0.8.
For CC/C(=N/NC(=O)c1ccc(Br)cc1)c1ccc(OCCN2CCOCC2)cc1 the results were RecA intein inh 0.4, UGM FP inh 6.3, GDH-TPI inh 7.0, Mtb FBA inh -0.3, Mtb betalactam 3.9 and Rv3671c inh 0.6.
For CCOC(CCNC(=O)c1cc2c(=O)[nH]c3ccccc3c2s1)OCC the results were RecA intein inh 4.6, UGM FP inh 0.9, GDH-TPI inh 12.3, Mtb FBA inh 16.7, Mtb betalactam -7.5 and Rv3671c inh -6.1.
Cn1c(SCC(O)c2ccccc2)nnc1-c1ccc2ccccc2c1 (centres undefined) was read as RecA intein inh 2.5, UGM FP inh -1.8, GDH-TPI inh 5.9, Mtb FBA inh 4.9, Mtb betalactam -3.8 and Rv3671c inh -6.7.
Screening Cc1nnc2n(-c3ccccc3)c(=O)c3ccccc3n12 returned RecA intein inh -3.5, UGM FP inh -0.3, GDH-TPI inh -6.1, Mtb FBA inh -2.1, Mtb betalactam -4.3 and Rv3671c inh 2.4.
CCn1cc(/C=C(\NC(=O)c2ccccc2OC)C(=O)NCCCn2ccnc2)c2ccccc21 was read as RecA intein inh 3.2, UGM FP inh 0.8, GDH-TPI inh 24.9, Mtb FBA inh -5.1, Mtb betalactam 3.2 and Rv3671c inh -2.4.
Screening O=C(Nc1nccs1)c1ccc(-c2ccc(F)cc2)o1 returned RecA intein inh 0.5, UGM FP inh -1.5, GDH-TPI inh 18.0, Mtb FBA inh 4.2, Mtb betalactam 93.1 and Rv3671c inh -10.5.
O=C(Cc1c(F)cccc1Cl)Nc1ccc(S(=O)(=O)N2CCOCC2)cc1 was read as RecA intein inh -1.0, UGM FP inh 1.1, GDH-TPI inh -7.3, Mtb FBA inh -2.4, Mtb betalactam -2.8 and Rv3671c inh -3.1.
For O=c1[nH]cccc1-c1nc2ccccc2n1Cc1cccc(F)c1 the results were RecA intein inh -0.7, UGM FP inh -0.8, GDH-TPI inh 8.2, Mtb FBA inh 161.6*, Mtb betalactam -2.5 and Rv3671c inh -1.6.
`O=C(c1ccc(-c2cc3ccccc3oc2=O)cc1)N1CCN(c2ccc(Cl)cc2[N+](=O)[O-])CC1` gave RecA intein inh 0.2, UGM FP inh 0.2, GDH-TPI inh 9.9, Mtb FBA inh -1.1, Mtb betalactam 6.5 and Rv3671c inh -3.8.
`CC1(C)Cc2c(c(N3CCOCC3)nc3sc(C(N)=O)c(N)c23)CO1` gave RecA intein inh -3.4, UGM FP inh -2.1, GDH-TPI inh 32.5*, Mtb FBA inh 18.7, Mtb betalactam 0.3 and Rv3671c inh 3.6.
Screening COC(=O)[C@@H]1[C@@H](C(=O)OC)C2(c3ccccc3-c3ccccc32)N(c2ccc(Cl)cc2)N1C#N returned RecA intein inh 51.2*, UGM FP inh 0.3, GDH-TPI inh 13.4, Mtb FBA inh 0.5, Mtb betalactam 17.6 and Rv3671c inh -13.7.
Screening O=S(=O)(N/N=C\C=C\c1ccccc1)c1ccc(Cl)cc1 returned RecA intein inh 0.6, UGM FP inh 4.8, GDH-TPI inh 58.8*, Mtb FBA inh 0.0, Mtb betalactam -14.1 and Rv3671c inh -3.1.
`COc1ccc(Nc2nc(OC)nc(OC)n2)cc1` gave RecA intein inh 1.4, UGM FP inh 1.3, GDH-TPI inh 0.0, Mtb FBA inh 0.3, Mtb betalactam -7.0 and Rv3671c inh -1.7.

Screening results from PubChem.
